± gives the standard deviation of the averaged measurements.
Key:
Assay in all cases: relative enzymatic activity vs untreated control (fraction); higher = less inhibition
Conditions in all cases: 100 µM; incubation time: 2 h at 37 C
DNA gyrase = tested on: DNA gyrase
Experimental: (§1)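 In vitro enzymatic inhibition assays (ProFoldin kits) for 12 purified essential E. coli enzymes or complexes, each treated with 218 active antibacterial compounds at 100 µM for 2 h at 37°C. Read-outs were fluorescence or absorbance (phosphate detection, dye binding), converted to activity via standard curves and expressed relative to untreated DMSO controls.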

DNA helicase = DNA helicase (UniProt P0ACB1)
Experimental: as §1

DNA ligase = DNA ligase (UniProt B1XA82)
Experimental: as §1

DNA polymerase = DNA polymerase (UniProt P10443)
Experimental: as §1

DNA primase = DNA primase (UniProt P0ABS7)
Experimental: as §1

GlmU = GlmU (UniProt A7ZTU1)
Experimental: as §1

Guanlyate kinase = Guanlyate kinase (UniProt Q0TBG1)
Experimental: as §1

MurA = MurA (UniProt Q3YX52)
Experimental: as §1

MurD = biological target: T1, MurD (UniProt P14900)
T1 sequence (whole entry): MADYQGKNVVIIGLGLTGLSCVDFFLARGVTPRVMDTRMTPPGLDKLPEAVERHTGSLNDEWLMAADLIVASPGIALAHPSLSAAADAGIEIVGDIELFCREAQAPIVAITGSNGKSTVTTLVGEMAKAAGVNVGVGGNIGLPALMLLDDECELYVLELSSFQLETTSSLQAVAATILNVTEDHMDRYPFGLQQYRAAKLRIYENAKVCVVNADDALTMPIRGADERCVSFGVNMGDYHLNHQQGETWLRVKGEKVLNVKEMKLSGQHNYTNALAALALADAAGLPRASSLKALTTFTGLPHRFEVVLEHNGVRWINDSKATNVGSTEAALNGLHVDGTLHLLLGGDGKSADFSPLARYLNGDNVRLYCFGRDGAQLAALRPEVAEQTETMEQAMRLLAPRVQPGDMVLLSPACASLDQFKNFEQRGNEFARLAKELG
Experimental: as §1

MurF = biological target: T2, MurF (UniProt P11880)
T2 sequence (whole entry): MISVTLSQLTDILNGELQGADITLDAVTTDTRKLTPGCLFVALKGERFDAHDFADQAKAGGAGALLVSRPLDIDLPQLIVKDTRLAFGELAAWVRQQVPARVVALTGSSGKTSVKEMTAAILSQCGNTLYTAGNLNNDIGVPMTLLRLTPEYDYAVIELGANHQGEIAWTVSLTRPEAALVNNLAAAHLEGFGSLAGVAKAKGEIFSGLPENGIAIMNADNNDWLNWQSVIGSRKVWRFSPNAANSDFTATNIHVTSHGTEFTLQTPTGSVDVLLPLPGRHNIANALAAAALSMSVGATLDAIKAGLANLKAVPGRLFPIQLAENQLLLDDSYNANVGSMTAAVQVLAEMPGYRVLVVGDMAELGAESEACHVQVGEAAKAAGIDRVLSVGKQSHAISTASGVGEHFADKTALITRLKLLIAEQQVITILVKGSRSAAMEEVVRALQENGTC
Experimental: as §1

RNA polymerase = tested on: RNA polymerase
Experimental: as §1

Sequence of GlmU (A7ZTU1 whole entry, looked up): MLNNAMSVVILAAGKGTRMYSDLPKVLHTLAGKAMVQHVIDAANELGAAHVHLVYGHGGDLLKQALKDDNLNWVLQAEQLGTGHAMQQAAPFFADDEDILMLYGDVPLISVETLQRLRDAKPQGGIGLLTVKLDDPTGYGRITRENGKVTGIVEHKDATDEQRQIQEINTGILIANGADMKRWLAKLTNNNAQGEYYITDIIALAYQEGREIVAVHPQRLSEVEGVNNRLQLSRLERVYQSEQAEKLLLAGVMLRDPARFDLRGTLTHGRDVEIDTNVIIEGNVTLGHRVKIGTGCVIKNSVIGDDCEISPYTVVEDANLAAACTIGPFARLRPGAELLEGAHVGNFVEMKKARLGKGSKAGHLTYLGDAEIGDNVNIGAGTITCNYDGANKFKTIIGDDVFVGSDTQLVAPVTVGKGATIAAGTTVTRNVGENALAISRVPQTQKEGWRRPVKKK
Sequence of DNA ligase (B1XA82 whole entry): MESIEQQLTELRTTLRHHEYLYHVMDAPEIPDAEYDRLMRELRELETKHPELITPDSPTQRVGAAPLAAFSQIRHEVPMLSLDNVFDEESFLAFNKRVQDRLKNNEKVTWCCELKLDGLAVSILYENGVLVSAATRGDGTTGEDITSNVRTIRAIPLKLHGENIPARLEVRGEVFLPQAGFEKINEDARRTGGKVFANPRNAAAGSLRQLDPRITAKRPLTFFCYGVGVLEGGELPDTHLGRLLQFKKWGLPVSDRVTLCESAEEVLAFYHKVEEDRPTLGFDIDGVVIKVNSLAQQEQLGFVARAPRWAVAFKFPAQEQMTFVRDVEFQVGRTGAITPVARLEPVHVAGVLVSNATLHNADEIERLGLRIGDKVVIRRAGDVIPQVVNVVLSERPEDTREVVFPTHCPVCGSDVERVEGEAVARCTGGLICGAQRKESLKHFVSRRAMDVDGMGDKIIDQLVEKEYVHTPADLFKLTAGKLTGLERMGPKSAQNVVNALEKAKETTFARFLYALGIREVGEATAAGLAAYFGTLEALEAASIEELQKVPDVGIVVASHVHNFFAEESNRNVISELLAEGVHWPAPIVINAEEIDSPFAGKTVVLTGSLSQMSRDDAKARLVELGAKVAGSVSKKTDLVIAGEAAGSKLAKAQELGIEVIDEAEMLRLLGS
Sequence of DNA polymerase (P10443 whole entry): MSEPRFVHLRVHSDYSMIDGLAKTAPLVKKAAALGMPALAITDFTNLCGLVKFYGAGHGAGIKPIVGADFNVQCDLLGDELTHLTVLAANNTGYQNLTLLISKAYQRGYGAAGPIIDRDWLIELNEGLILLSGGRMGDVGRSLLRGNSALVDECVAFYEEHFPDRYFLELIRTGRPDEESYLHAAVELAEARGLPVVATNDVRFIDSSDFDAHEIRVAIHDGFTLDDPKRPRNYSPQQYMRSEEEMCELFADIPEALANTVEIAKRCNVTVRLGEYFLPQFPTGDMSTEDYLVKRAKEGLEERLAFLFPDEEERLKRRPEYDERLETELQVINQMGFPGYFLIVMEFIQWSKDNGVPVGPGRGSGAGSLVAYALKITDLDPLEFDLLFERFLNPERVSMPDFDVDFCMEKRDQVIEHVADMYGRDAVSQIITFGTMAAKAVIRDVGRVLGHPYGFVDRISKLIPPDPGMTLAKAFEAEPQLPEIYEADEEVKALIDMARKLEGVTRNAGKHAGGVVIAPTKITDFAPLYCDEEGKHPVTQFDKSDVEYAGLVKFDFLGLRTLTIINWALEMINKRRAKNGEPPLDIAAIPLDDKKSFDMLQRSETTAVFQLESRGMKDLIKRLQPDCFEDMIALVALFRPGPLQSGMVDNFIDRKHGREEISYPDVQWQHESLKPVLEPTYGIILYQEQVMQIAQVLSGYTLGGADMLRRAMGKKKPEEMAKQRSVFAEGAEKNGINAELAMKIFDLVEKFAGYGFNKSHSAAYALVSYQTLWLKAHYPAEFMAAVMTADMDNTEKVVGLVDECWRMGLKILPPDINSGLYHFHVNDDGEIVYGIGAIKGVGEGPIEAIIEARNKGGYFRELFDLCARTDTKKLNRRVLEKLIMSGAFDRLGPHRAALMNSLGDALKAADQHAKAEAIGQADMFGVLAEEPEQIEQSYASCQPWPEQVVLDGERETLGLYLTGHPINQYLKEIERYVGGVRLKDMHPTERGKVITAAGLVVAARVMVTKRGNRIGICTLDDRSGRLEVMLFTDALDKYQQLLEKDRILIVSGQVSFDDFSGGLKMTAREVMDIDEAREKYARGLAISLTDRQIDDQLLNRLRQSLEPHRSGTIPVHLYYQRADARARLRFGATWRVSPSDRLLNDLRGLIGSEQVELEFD
Sequence of DNA primase (P0ABS7 whole entry): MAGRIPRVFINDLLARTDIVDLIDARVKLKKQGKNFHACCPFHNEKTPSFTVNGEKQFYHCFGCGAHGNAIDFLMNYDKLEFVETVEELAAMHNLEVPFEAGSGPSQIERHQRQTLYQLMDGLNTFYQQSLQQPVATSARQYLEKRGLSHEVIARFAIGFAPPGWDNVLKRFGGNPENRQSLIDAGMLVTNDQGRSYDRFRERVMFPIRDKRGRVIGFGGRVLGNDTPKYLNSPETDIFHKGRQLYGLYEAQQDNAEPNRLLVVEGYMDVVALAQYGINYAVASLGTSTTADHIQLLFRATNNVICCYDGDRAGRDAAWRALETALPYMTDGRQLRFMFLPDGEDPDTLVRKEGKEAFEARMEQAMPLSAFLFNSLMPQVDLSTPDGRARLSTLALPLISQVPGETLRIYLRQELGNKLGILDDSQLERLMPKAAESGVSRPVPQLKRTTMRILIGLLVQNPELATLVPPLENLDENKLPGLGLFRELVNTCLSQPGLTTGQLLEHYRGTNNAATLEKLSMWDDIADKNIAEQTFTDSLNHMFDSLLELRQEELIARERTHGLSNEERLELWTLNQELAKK
Sequence of Guanlyate kinase (Q0TBG1 whole entry): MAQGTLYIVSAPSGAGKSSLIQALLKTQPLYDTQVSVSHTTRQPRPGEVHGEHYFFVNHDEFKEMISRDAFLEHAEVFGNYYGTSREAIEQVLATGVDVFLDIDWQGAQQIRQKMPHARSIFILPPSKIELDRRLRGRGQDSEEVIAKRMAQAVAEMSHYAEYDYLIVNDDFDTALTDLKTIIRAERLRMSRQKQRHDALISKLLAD
Sequence of MurA (Q3YX52 whole entry): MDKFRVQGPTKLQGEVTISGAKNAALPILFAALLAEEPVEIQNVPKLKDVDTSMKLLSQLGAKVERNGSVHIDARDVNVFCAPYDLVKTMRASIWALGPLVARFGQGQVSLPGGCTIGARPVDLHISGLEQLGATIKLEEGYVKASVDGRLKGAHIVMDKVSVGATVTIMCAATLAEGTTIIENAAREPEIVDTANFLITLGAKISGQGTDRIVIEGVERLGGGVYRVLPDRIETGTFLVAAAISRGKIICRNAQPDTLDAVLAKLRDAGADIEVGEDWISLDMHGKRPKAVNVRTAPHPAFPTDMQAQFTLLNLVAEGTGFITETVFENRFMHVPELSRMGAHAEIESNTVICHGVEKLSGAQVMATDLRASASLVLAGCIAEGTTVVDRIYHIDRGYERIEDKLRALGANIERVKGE
Sequence of DNA helicase (P0ACB1 whole entry): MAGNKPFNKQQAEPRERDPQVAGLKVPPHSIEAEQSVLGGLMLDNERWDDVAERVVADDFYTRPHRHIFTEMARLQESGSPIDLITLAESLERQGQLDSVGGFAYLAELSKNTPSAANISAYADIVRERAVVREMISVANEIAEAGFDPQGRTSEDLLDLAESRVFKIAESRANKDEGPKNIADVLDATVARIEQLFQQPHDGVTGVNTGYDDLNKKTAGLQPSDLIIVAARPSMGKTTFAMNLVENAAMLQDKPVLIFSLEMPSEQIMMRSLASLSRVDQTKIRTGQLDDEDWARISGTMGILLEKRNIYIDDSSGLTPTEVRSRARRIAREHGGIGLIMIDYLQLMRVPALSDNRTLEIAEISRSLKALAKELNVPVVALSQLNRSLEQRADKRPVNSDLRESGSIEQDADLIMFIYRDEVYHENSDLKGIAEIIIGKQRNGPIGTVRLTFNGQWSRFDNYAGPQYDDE

Structure (SMILES)	relative enzymatic activity (DNA gyrase)	relative enzymatic activity (DNA helicase)	relative enzymatic activity (DNA ligase)	relative enzymatic activity (DNA polymerase)	relative enzymatic activity (DNA primase)	relative enzymatic activity (GlmU)	relative enzymatic activity (Guanlyate kinase)	relative enzymatic activity (MurA)	relative enzymatic activity (MurD)	relative enzymatic activity (MurF)	relative enzymatic activity (RNA polymerase)
Oc1ccc(Cl)c2cccnc12	0.354 ± 0.41	0.534 ± 0.19	1.03 ± 0.24	1.12 ± 0.21	0.7986 ± 0.0017	0.9167 ± 0.0045	0.821 ± 0.036	0.442 ± 0.04	0.656 ± 0.46	1.02 ± 0.23	0.854 ± 0.1
CON=C1CN(c2nc3c(cc2F)c(=O)c(C(=O)O)cn3C2CC2)CC1CN.CS(=O)(=O)O (stereo not given)	0.058 ± 0.082	0.479 ± 0.14	1.09 ± 0.24	1.26 ± 0.31	0.805 ± 0.059	0.919 ± 0.027	0.856 ± 0.23	0.4853 ± 0.00068	0.503 ± 0.35	0.919 ± 0.19	0.88 ± 0.012
C[C@H]1c2cccc(O)c2C(=O)C2=C(O)[C@]3(O)C(=O)[C@@H](C(N)=O)C(=O)[C@@H](N(C)C)[C@@H]3[C@@H](O)[C@@H]21	0.782 ± 0.34	0.508 ± 0.05	0.954 ± 0.14	1.17 ± 0.29	0.8317 ± 0.0057	0.934 ± 0.018	0.958 ± 0.081	0.673 ± 0.19	0.601 ± 0.41	0.937 ± 0.26	0.882 ± 0.078
NCCONC(=O)[C@@H]1CC[C@@H]2CN1C(=O)N2OS(=O)(=O)O	0.796 ± 0.34	0.527 ± 0.074	1.08 ± 0.078	1.13 ± 0.22	0.762 ± 0.033	1.02 ± 0.082	1.01 ± 0.12	0.709 ± 0.27	0.562 ± 0.36	0.971 ± 0.24	0.902 ± 0.075
O=C(O)P(=O)(O)O	0.105 ± 0.15	0.549 ± 0.16	0.871 ± 0.14	0.703 ± 0.39	0.775 ± 0.04	1 ± 0.014	0.914 ± 0.092	0.79 ± 0.12	0.6 ± 0.4	0.945 ± 0.24	0.8 ± 0.14
CC(=O)On1cc(F)c(=O)[nH]c1=O	0.636 ± 0.53	0.603 ± 0.23	0.979 ± 0.23	1.03 ± 0.18	0.765 ± 0.056	0.977 ± 0.015	0.859 ± 0.015	0.673 ± 0.096	0.464 ± 0.59	0.933 ± 0.22	0.746 ± 0.13
O=c1[nH]c(=O)n([C@H]2C[C@H](O)[C@@H](CO)O2)cc1F	0.574 ± 0.53	0.629 ± 0.23	0.789 ± 0.18	1.15 ± 0.27	0.8368 ± 0.0026	0.979 ± 0.066	0.927 ± 0.06	0.762 ± 0.13	0.584 ± 0.38	0.953 ± 0.23	0.7944 ± 0.0043
CCn1cc(C(=O)O)c(=O)c2cc(F)c(N3CCNCC3)cc21	0.00604 ± 0.0086	0.468 ± 0.034	0.906 ± 0.16	1.37 ± 0.53	0.659 ± 0.12	1.01 ± 0.015	1.01 ± 0.11	0.799 ± 0.017	0.573 ± 0.36	0.977 ± 0.21	0.849 ± 0.075
O=c1[nH]c(=O)n(C2CC(O)C(CO)O2)cc1F (stereo not given)	0.98 ± 0.053	0.557 ± 0.14	1.15 ± 0.19	1.2 ± 0.26	0.657 ± 0.14	1.09 ± 0.097	1.03 ± 0.036	0.856 ± 0.064	0.597 ± 0.4	0.931 ± 0.18	0.84 ± 0.0053
CC(C)(O/N=C(\C(=O)N[C@@H]1C(=O)N2C(C(=O)O)=C(C[N+]3(CCNC(=O)c4ccc(O)c(O)c4Cl)CCCC3)CS[C@H]12)c1csc(N)n1)C(=O)O	0.401 ± 0.11	0.506 ± 0.075	0.933 ± 0.058	1.05 ± 0.32	0.753 ± 0.013	0.92 ± 0.062	0.834 ± 0.094	0.0569 ± 0.016	0.515 ± 0.35	1.01 ± 0.23	0.672 ± 0.082
N[C@@H]1[C@H]2CN(c3nc4c(cc3F)c(=O)c(C(=O)O)cn4-c3ccc(F)cc3F)C[C@@H]12	0.0708 ± 0.1	0.354 ± 0.0078	1.04 ± 0.084	1.14 ± 0.23	0.689 ± 0.063	0.912 ± 0.029	0.937 ± 0.033	0.596 ± 0.17	0.555 ± 0.39	0.928 ± 0.22	0.783 ± 0.071
COC1(NC(=O)Cc2cccs2)C(=O)N2C(C(=O)[O-])=C(COC(N)=O)CSC21.[Na+] (stereo not given)	1.11 ± 0.041	0.48 ± 0.015	0.855 ± 0.14	1.41 ± 0.51	0.663 ± 0.13	0.984 ± 0.011	1.08 ± 0.062	0.0814 ± 0.021	0.574 ± 0.37	1.01 ± 0.21	0.829 ± 0.017
CN1CCN(c2cc3c(cc2F)c(=O)c(C(=O)O)cn3-c2ccc(F)cc2)CC1.Cl	0.0325 ± 0.046	0.445 ± 0.075	1.46 ± 0.11	1.3 ± 0.33	0.681 ± 0.17	0.957 ± 0.011	0.9286 ± 0.0092	0.593 ± 0.055	0.566 ± 0.37	0.959 ± 0.17	0.929 ± 0.056
NC[C@H]1O[C@H](O[C@H]2[C@H](O)[C@@H](O[C@H]3O[C@H](CO)[C@@H](O)[C@H](N)[C@H]3O)[C@H](N)C[C@@H]2N)[C@H](N)[C@@H](O)[C@@H]1O	0.315 ± 0.23	0.151 ± 0.041	0.868 ± 0.093	0.916 ± 0.35	0.46 ± 0.095	0.992 ± 0.076	0.3862 ± 0.0032	0.686 ± 0.15	0.605 ± 0.41	0.975 ± 0.24	0.781 ± 0.22
CC1c2cccc(O)c2C(=O)C2=C(O)C3(O)C(=O)C(C(N)=O)=C(O)C(N(C)C)C3C(O)C21.Cl (stereo not given)	0.996 ± 0.098	0.728 ± 0.41	1.05 ± 0.12	1.34 ± 0.32	0.734 ± 0.2	0.971 ± 0.048	1.12 ± 0.046	0.431 ± 0.093	0.572 ± 0.37	0.943 ± 0.17	0.9639 ± 0.0043
NCCC(O)C(=O)NC1CC(N)C(OC2OC(CN)C(O)C(O)C2O)C(O)C1OC1OC(CO)C(O)C(N)C1O.O (stereo not given)	0.693 ± 0.16	0.562 ± 0.14	0.998 ± 0.06	0.875 ± 0.12	0.824 ± 0.023	0.994 ± 0.011	0.647 ± 0.01	0.963 ± 0.055	0.564 ± 0.37	0.962 ± 0.21	0.434 ± 0.49
CCn1nc(C(=O)O)c(=O)c2cc3c(cc21)OCO3	0.136 ± 0.013	0.479 ± 0.042	1.093 ± 0.01	1.29 ± 0.3	0.744 ± 0.21	0.99 ± 0.077	1.013 ± 0.0046	0.762 ± 0.17	0.61 ± 0.41	0.86 ± 0.028	0.929 ± 0.051
Cc1oc(=O)oc1CN1CCN(c2cc3c(cc2F)c(=O)c(C(=O)O)c2n3C(C)S2)CC1 (stereo not given)	0.0525 ± 0.074	0.431 ± 0.01	1.19 ± 0.31	1.23 ± 0.25	0.852 ± 0.0094	0.942 ± 0.024	1.12 ± 0.12	0.452 ± 0.31	0.586 ± 0.4	0.963 ± 0.18	0.842 ± 0.022
CON=C(C(=O)NC1C(=O)N2C(C(=O)OCOC(=O)C(C)(C)C)=C(C=Cc3scnc3C)CSC12)c1csc(N)n1 (stereo not given)	0.894 ± 0.26	0.379 ± 0.064	1.24 ± 0.4	1.24 ± 0.33	0.894 ± 0.029	0.914 ± 0.031	0.794 ± 0.14	0.253 ± 0.062	0.568 ± 0.41	0.893 ± 0.24	0.872 ± 0.034
CO[C@@H]1[C@@H](OC(=O)c2ccc(C)[nH]2)[C@@H](O)[C@@H](Oc2ccc3c(c2C)OC(=O)[C@H](NC(=O)c2[nH]cc(CC(=O)Nc4cc5ccc(O[C@@H]6OC(C)(C)[C@H](OC)[C@@H](OC(=O)c7ccc(C)[nH]7)[C@H]6O)c(C)c5oc4=O)c2C)C3)CC1(C)C	0.165 ± 0.23	0.0977 ± 0.012	0.835 ± 0.013	0.759 ± 0.06	0.876 ± 0.11	0.892 ± 0.021	0.72 ± 0.087	1.09 ± 0.059	0.869 ± 0.57	1.26 ± 0.26	0.715 ± 0.093
O=C1OC(=O)[C@H]2[C@@H]1[C@H]1CC[C@H]2O1	0.864 ± 0.32	0.551 ± 0.09	1.15 ± 0.085	1.01 ± 0.012	0.811 ± 0.0082	1.07 ± 0.033	1.01 ± 0.066	0.734 ± 0.16	0.606 ± 0.38	0.979 ± 0.22	0.888 ± 0.18
O=C([O-])C1=C(CSc2nnnn2CS(=O)(=O)[O-])CSC2C(NC(=O)C(O)c3ccccc3)C(=O)N12.[Na+].[Na+] (stereo not given)	0.964 ± 0.12	0.74 ± 0.14	1.26 ± 0.45	1.24 ± 0.4	0.753 ± 0.0084	1.1 ± 0.034	0.879 ± 0.012	0.1 ± 0.034	0.217 ± 0.2	1.03 ± 0.24	0.815 ± 0.068
CCOC(=O)OC(C)OC(=O)C1N2C(=O)C(NC(=O)C(N)c3ccccc3)C2SC1(C)C.Cl (stereo not given)	0.992 ± 0.22	0.463 ± 0.04	0.901 ± 0.089	1.09 ± 0.16	0.841 ± 0.011	1.04 ± 0.033	0.975 ± 0.026	0.82 ± 0.1	0.598 ± 0.42	0.981 ± 0.23	0.803 ± 0.031
NCc1ccccc1CC(=O)NC1C(=O)N2C(C(=O)O)=C(CSc3nnnn3CC(=O)O)CSC12 (stereo not given)	1.03 ± 0.026	0.487 ± 0.014	1.19 ± 0.037	1.38 ± 0.51	0.683 ± 0.18	1.05 ± 0.23	0.988 ± 0.13	0.08776 ± 0.00022	0.581 ± 0.39	0.979 ± 0.2	0.979 ± 0.23
O=C1CN(/N=C/c2ccc([N+](=O)[O-])o2)C(=O)N1	0.715 ± 0.42	0.621 ± 0.24	0.855 ± 0.16	0.649 ± 0.36	0.764 ± 0.037	0.999 ± 0.044	0.842 ± 0.048	0.665 ± 0.11	0.481 ± 0.61	0.963 ± 0.21	0.745 ± 0.068

Reference: the supplement of paper PMC9446081
